From PubChem
The list is not random: actives were taken first. Their share in the collection is about 4.1%.
ssDAF12 agonist – activates DAF-12 receptor from parasite S. stercoralis; 370,000 compounds, 1% hits; AID 652126; HEK293 ssDAF-12/GRIP1 lit1-tk-luc reporter, luminescence; % of 3 µM dafachronic acid response; activation, % at 6.8 µM;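 active = activation above the mean over all tested compounds plus 3 SD, cut at about 0.9% in these data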;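 note: 0% = DMSO-only wells and 100% = 3 µM delta7-dafachronic acid wells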
DAX1 inh-1 – inhibitors of DAX1 repression of SF-1 activated StAR promoter | HEK293T StAR-luciferase reporter, SF-1/DAX-1 repression relief | inhibition, % at 6.8 µM | 370,000 compounds, 1.1% hits | AID 652010;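 active = inhibition above the mean over all tested compounds plus 3 SD, cut at about 3.6% in these data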;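 note: 0% = DAX-1 cells with DMSO and 100% = cells lacking DAX-1 with DMSO; higher inhibition means more luminescence from relief of DAX-1 repression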
DAX1 inh-2 – inhibits human nuclear receptor DAX1. inhibition, % at 6.75 µM. 340,000 compounds, 0.99% hits. HEK293 Gal4-DAX1 luciferase reporter, luminescence;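 active = inhibition above the mean over all tested compounds plus 3 SD, cut at about 4.2% in these data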;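 note: 0% = DAX1-transfected cells with DMSO and 100% = empty-vector control cells with DMSO; inhibition shows as a rise in luminescence from relieved DAX1 repression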
Target sequence (P51843 207-470 limits assumed): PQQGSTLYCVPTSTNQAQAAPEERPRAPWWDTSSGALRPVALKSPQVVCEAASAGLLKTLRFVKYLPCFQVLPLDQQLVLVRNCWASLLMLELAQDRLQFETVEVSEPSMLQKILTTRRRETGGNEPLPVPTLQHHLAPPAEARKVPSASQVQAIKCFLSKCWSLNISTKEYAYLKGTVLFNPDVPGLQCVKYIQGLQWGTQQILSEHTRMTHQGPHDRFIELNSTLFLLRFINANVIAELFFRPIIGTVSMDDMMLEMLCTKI
hcDAF-12 act – activators of H. contortus DAF-12 nuclear receptor. HEK293 hcDAF-12 lit1-tk-luc reporter, luminescence; 0% DMSO, 100% Δ7-dafachronic acid. activation, % at 6.8 µM. 370,000 compounds, 1.4% hits;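 active = activation above the mean of all tested compounds plus 3 SD, cut at about 5.5% in these data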;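 note: 100% = response to 3 µM Δ7-dafachronic acid high control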
hgDAF12 agonist – agonists of H. glycines DAF-12 nuclear receptor. HEK293 GAL4-hgDAF12 UAS-luciferase reporter, agonist luminescence; normalized to butyrate control. activation, % at 6.8 µM. 370,000 compounds, 1.8% hits;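 active = activation above a cutoff set at the mean of all screened compounds plus 3 SD, cut at about 10% in these data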;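 note: 0% = DMSO wells and 100% = sodium butyrate wells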
An asterisk follows results filed as active; . = no result given.

SMILES	ssDAF12 agonist	DAX1 inh-1	DAX1 inh-2	hcDAF-12 act	hgDAF12 agonist
Cc1cc2sc3ccccc3c(=O)c2c(C)c1O	1.1*	2.0	-0.3	3.7	9.2
Cc1cc(C)cc(C(=O)NCCC(=O)N2CCC3(CC2)NCCc2[nH]cnc23)c1	-1.6	3.9*	0.5	-0.1	0.2
O=C(N/N=C/c1cccnc1)c1cc(-c2ccc(Cl)cc2)nc2ccccc12	-1.3	-0.1	5.6*	1.1	2.8
CCOc1ccc(-c2cn3ccccc3n2)cc1[N+](=O)[O-]	0.5	1.0	1.9	1.4	11.5*
C(=N\Nc1ccccc1)/c1ccc(N2CCOCC2)cc1	1.2*	2.4	1.6	3.6	13.1*
CCCn1cc(S(=O)(=O)c2ccccc2)c(=O)c2cc(F)c(N3CCN(C)CC3)cc21	-0.5	0.2	0.0	-0.8	-1.1
Cc1[nH]c2ccccc2c1/C=N/NC(=O)c1ccccc1	-0.7	0.0	4.5*	0.5	6.1
COc1ccc(-n2ncc3c(NCc4ccco4)ncnc32)cc1	-0.7	2.1	4.0	1.8	5.2
CC(C)(C)OC(=O)NCc1ccc(NC(=O)c2nc[nH]c2C(=O)Nc2cc(Br)ccc2F)cc1	1.1*	0.9	.	-1.0	3.1
O=C(NCCc1ccccc1)c1ccc(NS(=O)(=O)c2ccc3[nH]c(=O)[nH]c3c2)cc1	-0.7	3.8*	1.6	0.0	6.1
COC(=O)C1=CN(c2ccc(OC)cc2)C(N)=C(C#N)C1c1cccc2ccccc12 (stereo unspecified)	-0.8	0.2	.	0.3	-4.1
CSc1nnc(SCC(=O)NC(=O)c2ccccc2)s1	-0.6	4.1*	1.9	1.0	1.8
Cc1nc2ccccc2n1C(=O)c1ccc(Cl)cc1[N+](=O)[O-]	-1.2	0.0	0.1	5.8*	-1.1
O=C(CSCC(=O)N1CCCCC1)OCC(=O)c1c[nH]c2ccccc12	1.3*	0.5	-1.0	3.4	1.1
O=C(CSc1ccccc1)Nc1nccs1	0.2	0.0	-0.6	1.2	6.2
Cc1cccc(-c2cccc3c4c([nH]c23)[C@@H]2C[C@H]3[C@@H](CN2CC4)[C@H](C)ON3C)c1	-1.1	-1.1	.	2.1	0.3
COc1cc2ccc(=O)oc2cc1O	-1.6	0.5	5.1*	-1.2	-4.2
Cc1ccc(NC(=O)CCc2c(C)nn(-c3ccc(N4CCCCC4)nn3)c2C)cc1C	-0.9	2.4	0.8	-1.4	2.9
Cn1ccnc1SCC(=O)Nc1ccccc1	-1.1	0.3	0.1	-0.6	-0.2
COc1ccc(N2CC(O)=C(c3nc(-c4ccc(Cl)cc4)cs3)C2=N)cc1	-0.2	1.1	0.5	1.4	12.1*
C#CCOCCOCCOCCNc1nc(N2CCN(C(=O)[C@H](CCCCN)n3cc(CN)nn3)CC2)nc(N2CCN(C(=O)[C@H](CCCCN)n3cc([C@@H](N)CC(N)=O)nn3)CC2)n1	-1.1	0.1	0.0	-0.1	-1.2
COc1cccc(-c2nc(-c3ccc4c(c3)NC(=O)CO4)cs2)c1	-0.9	0.2	3.6	0.7	10.8*
CC(C)C[C@H]1COc2ccc(Cl)cc2S(=O)(=O)N1Cc1cn(Cc2ccc(C(F)(F)F)cc2)nn1	-1.3	-0.1	.	0.4	-0.8
CC1=NN(c2ccccc2)C(=O)C1=Cc1ccccc1	-1.1	0.4	0.7	-1.0	0.9
Cc1cc(C(=O)Nc2ccc3c(c2)OCCO3)c(C)o1	-0.4	3.2	0.5	4.4	8.8
SMILES	ssDAF12 agonist	DAX1 inh-1	DAX1 inh-2	hcDAF-12 act	hgDAF12 agonist
CCN1C(=S)SC(=O)C1=C1C=C(C)N(CCO)C(C)=C1	-0.1	3.8*	4.0	1.7	11.5*
COc1ccc(Cl)cc1Cn1c(C)c(C(=O)NCc2cccc(Cl)c2)sc1=O	-1.7	-0.6	.	-0.2	-4.7
CN(C)c1ccc(CC(=O)N2CCCCC2c2cc(C(=O)Nc3cccc4c3CCCC4)no2)cc1 (stereo unspecified)	-1.5	-0.7	.	-0.4	-2.5
COC(=O)c1ccccc1NC(=O)c1ccnn1C	11.3*	0.0	-1.1	0.9	-1.2
CCOc1ccc(/C=N/NC(=O)c2ccoc2C)cc1OC	-0.5	2.8	1.3	1.1	9.4
O=C(O)c1c(Cl)nc2ccccn12	-1.3	-0.7	-1.6	-0.5	1.6
CCOC(=O)c1c(C)[nH]c(C(=O)OCc2ccc(C)cc2)c1C	0.3	4.2*	0.4	0.7	4.1
Fc1ccc(N/N=C/c2ccncc2)c(F)c1	-1.4	2.1	0.2	-0.7	3.8
O=C(/C=C/c1ccco1)NC1=NCCS1	-0.3	2.2	0.6	3.7	7.1
O=c1cc(-c2cccs2)oc2ccc(Cl)cc12	-0.5	0.9	5.3*	4.9	10.3
CCCCOCCCNC(=O)C[C@H]1C(=O)N(Cc2ccc(OC)cc2)C2=CCCCC[C@@]21C(=O)OC	-1.1	-0.8	.	-3.4	-3.4
Cc1[nH]n(-c2ccccc2)c(=O)c1N=Nc1ccc(C(=O)O)cc1	-0.6	-0.1	0.7	-0.2	-1.7
CC1CCCC(NC(=O)CSc2ncccc2C(=O)O)C1C (stereo unspecified)	1.2*	-0.1	0.8	1.8	-1.8
CC(C)c1ccc(OCC(=O)N2CCCCCC2)c(Br)c1	-1.5	0.7	1.0	2.2	11.4*
COCCCN1C(=O)[C@H](CC(=O)NCc2ccccc2)[C@]2(C(=O)OC)CCCCC=C12	-0.3	1.7	.	3.0	-1.2
N#Cc1c(SCC(=O)Nc2ccccc2)nsc1SCC(=O)Nc1ccccc1	23.3*	0.5	2.1	1.6	3.1
CC(=O)Nc1nc(COc2ccccc2)cs1	-0.8	1.7	0.9	1.8	13.2*
CC(C)(C)c1ccc(C(=O)Nn2cnnc2)cc1	1.0*	0.1	2.9	3.6	4.9
COc1ccc2c3n([n+]([O-])c2c1)CCN=C3c1ccc(C)cc1	1.1*	-0.1	1.1	5.6*	3.0
COc1ccc(C(=O)OCC(=O)c2c[nH]c3ccccc23)cc1OC	0.4	-1.6	0.1	2.6	1.7
Clc1cccc(Cc2c(-c3cccc(Br)c3)nc3c4ccccc4ccn23)c1	-0.5	1.2	.	6.1*	2.6
Cc1cc2nc(C3CCCCC3)c(Cc3ccccc3C(F)(F)F)n2c(C)c1Br	-0.1	-0.3	.	-0.9	2.3
O=C(c1ccccc1C(F)(F)F)N1CCC(Oc2cccnc2)CC1	-1.7	1.2	.	1.8	-4.2
O=C1CCC[C@H]2C[C@H](NCc3ccc(Br)cc3)CC[C@]23CCCN13	0.3	.	.	2.8	0.5
COc1ccc(Cc2c(-c3cccc(Br)c3)nc3cc(C)c(Br)c(C)n23)c(C)c1	0.5	-2.3	.	4.5	-6.7
C/C(=N\OCc1ccc(C#N)cc1)c1ccccc1	-1.0	0.0	3.6	0.6	11.0*
Cc1ccc(S(=O)(=O)N(C)c2ccc(C(=O)NCC(c3ccccc3)N3CCCC3)cc2)cc1 (stereo unspecified)	-1.0	4.0*	3.5	-0.5	0.3
